Screening results (PubChem BioAssay)
The list is not random: actives were taken first. Their share in the collection is about 1.8%.
VDR inhibitor – vitamin D3 receptor (human) inhibition | 0.93% of 400,000 active | AID 504847 | VDR-SRC2-3 peptide fluorescence polarization, 2 h | Potency, µM, without a hit: max response, negative = inhibition, actives largely listed as inhibitors | P11473; further: on the % scale 0 is the no-effect control and ±100 the full control effect
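Fluorescence polarization assay of small-molecule disruption of VDR binding to coregulator peptide SRC2-3. Compounds and controls pin-transferred, then read after 2 h incubation at ambient room temperature.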
TrxR1 substrate – rat thioredoxin reductase 1 substrate activity | O89049 | purified TrxR1 substrate turnover, NADPH consumption readout | Potency, µM (titrated, usually from 114 µM), for inactives: at the top dose activity change, negative = substrate turnover | 0.01% of 390,000 active | AID 588456; further: on the % scale 0 is the no-effect control and ±100 the full control effect; nearly all actives have a fitted effect of over 50% in size
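Rat TrxR1, dispensed at 90 nM, was prereduced with 400 uM NADPH (final) for 5 min at ~22 deg C, then incubated with compound 15 min before 400 uM selenite. A first-read NADPH fluorescence drop versus no-compound background flagged substrates.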
Vif-A3F inh – Vif-A3F binding inhibition. 0.2% of 390,000 active. Potency, µM (doses to about 46.1 µM), inactives show top-dose activity, negative = active. HeLa A3F-eYFP + Vif (tagged APOBEC3F with the HIV-1 protein that degrades it), YFP fluorescence increase; further: % of control where 0% means no effect; nearly all actives have a fitted effect of over 65% in size
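HeLa cells stably expressing A3F-eYFP plus Vif, plated and incubated overnight at 37 deg C, then exposed to compounds overnight at 37 deg C. Blocked degradation read as raised yellow fluorescence (Ex 488/Em 500-530).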
Vif-APOBEC3G blk – blocks the Vif interaction with human APOBEC3G; Q9HC16; HeLa A3G-eYFP + Vif (tagged APOBEC3G with the HIV-1 protein that degrades it), YFP fluorescence, overnight; Potency, µM (series often up to 46.1 µM), inactives show at the highest dose activity, negative = active, usual class: inhibitors; 0.076% of 410,000 active; AID 602310; further: on the % scale 0 is the no-effect control and ±100 the full control effect; nearly all actives have a fitted effect of over 60% in size
Target sequence (Q9HC16 whole entry, looked up): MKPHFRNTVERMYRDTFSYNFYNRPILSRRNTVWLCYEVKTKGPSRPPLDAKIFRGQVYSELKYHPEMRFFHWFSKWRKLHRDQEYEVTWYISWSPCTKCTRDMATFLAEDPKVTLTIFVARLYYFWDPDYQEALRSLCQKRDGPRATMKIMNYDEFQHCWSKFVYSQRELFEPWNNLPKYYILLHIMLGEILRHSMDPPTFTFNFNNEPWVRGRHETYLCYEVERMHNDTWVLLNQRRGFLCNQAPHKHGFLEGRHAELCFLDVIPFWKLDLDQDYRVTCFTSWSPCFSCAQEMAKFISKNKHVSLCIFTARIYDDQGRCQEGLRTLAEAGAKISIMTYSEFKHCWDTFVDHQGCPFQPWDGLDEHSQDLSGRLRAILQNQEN
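HeLa cells stably expressing Vif and C-terminally eYFP-tagged A3G, seeded overnight at 37 deg C, then exposed to compound by pintool overnight at 37 deg C. Rise in yellow fluorescence (Ex 488/Em 500-530, Acumen) marks blocked Vif-driven A3G degradation.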
rTrxR1 inhibitor – blocks rat thioredoxin reductase 1; O89049; recombinant rTrxR1, NADPH fluorescence consumption, selenite substrate; Potency, µM (series often up to 114 µM), without a hit: at the top dose activity change, negative = inhibition, hits mostly inhibitors; 1% of 390,000 active; AID 588453; further: on the % scale 0 is the no-effect control and ±100 the full control effect; nearly all actives have a fitted effect of over 65% in size
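Rat TrxR1 (90 nM in the dispensed reagent) was pre-reduced with 400 uM NADPH for 5 min at room temperature, then incubated with compound for 15 min. After 400 uM selenite was added, NADPH fluorescence (Ex 340/Em 450 nm) was followed for 8 min.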
* hit, by the source's call; ? = inconclusive; nt = not tested or not shown; ! = not active in a repeat; [ ] = dose if it differs, or a comment. The call rests on the fitted dose curve; in most records, active means well fitted curve in the direction sought with a large enough effect; inconclusive means small, poorly fitted or top-dose-only effect, or another doubt; inactive means no such curve, though single readings can be large; an effect the other way counts as inactive or inconclusive. Potency means the concentration at half of the fitted maximal effect.

SMILES	VDR inhibitor	TrxR1 substrate	Vif-A3F inh	Vif-APOBEC3G blk	rTrxR1 inhibitor
COc1ccc(OC)c(C2CC(=O)N3CN(c4ccccc4)CSC3=C2C#N)c1 (centres undefined)	20µM*	3%[57.1 µM]	-1%	-1%	?
CC(=O)Oc1ccc2nonc2c1OC(C)=O	1.4µM*	20µM*	nt	4%	?
Cc1c(C(=O)NCc2ccc(Cl)cc2)sc2nc3n(c(=O)c12)CCC3	-6%	-2%	-2%	3%	3%
CCC(CC)NC(=O)/C=C/c1ccccc1Cl	50µM*	3%	-1%	-9%	15%
CC(C)c1ccc(C(=O)C[N+]2(C)CCOCC2)cc1	nt	15%	nt	-3%	24%
COc1ccc(F)cc1S(=O)(=O)NCC(c1ccco1)S(=O)(=O)c1cccs1 (centres undefined)	1%	3%[57.1 µM]	-17%	0%	?
CN(CCO)c1ccc(C=NNc2ccc([N+](=O)[O-])cc2S(=O)(=O)Nc2ccccc2C(=O)O)cc1	79µM*	2%[57.1 µM]	?	-28%	-4%[57.1 µM]
CC1(C)CC(=O)C(CC(=O)Nc2ccc(S(N)(=O)=O)cc2)=C(O)C1	4%	11%	1%	-2%	25%
Cc1nc([N+](=O)[O-])c(Sc2nc3ccccc3n2C)n1Cc1ccccc1	?	-3%	3%	-15%	6.3µM*
COc1ccc2c(c1)OC(C)(C)C(c1ccccc1)C2c1ccc(OCCN2CCCC2)cc1 (centres undefined)	-7%	nt	nt	nt	nt
O=C(NCCCO)c1ccc2nc(-c3ccco3)c(-c3ccco3)nc2c1	79µM*	-9%	-7%	3%	2.8µM*
COCCNC(=O)C(C)N1c2cccc3cccc(c23)S1(=O)=O (centres undefined)	-1%	15%	nt	0%	4%
Cc1ccc(-c2nn(CC(=O)Nc3cccc(C(F)(F)F)c3)c(=O)c3ccccc23)cc1	5%	9%	0%	-4%	32%
Cc1ccc(C(=O)c2cc(C)sc2N)cc1	?	-1%[57.1 µM]	-9%	-4%	2%[57.1 µM]
CC(C)NC(=S)N/N=C/c1sc(N2CCCCC2)nc1-c1cccs1	10%	-12%	11µM*	?	-5%
COc1cccc(NC(=O)COc2ccccc2C(=O)Nc2ccccc2)c1	nt	-7%	nt	nt	0%
O=C(CN1C(=O)S/C(=C\c2cc(Cl)c(O)c(Cl)c2)C1=O)Nc1ccccc1	7%	-22%	13µM*	?	?
O=S(=O)(NC(=S)NC1CCCCC1)c1ccc(Cl)cc1	2%	2%	6%	-10%	2.8µM*
CCCCC(=O)Nc1sc2c(c1C#N)CC(C)(C)OC2	79µM*	16%[57.1 µM]	5%	4%	4%[57.1 µM]
COc1ccc(-c2nc(=S)[nH][nH]2)cc1	79µM*	-6%[57.1 µM]	-11%	-4%	-22%[57.1 µM]
N#CC1=C(N)C(C#N)(C#N)C(c2ccc[nH]2)C2CCCC=C12 (centres undefined)	-32%	6%	?	-10%	11µM*
COc1ccccc1-c1cc(C(F)(F)F)nc(S(=O)(=O)CCCC(=O)N2CCCCC2C)n1 (centres undefined)	32µM*	30%	-1%	-12%	-75%[57.1 µM]
COc1ccccc1NC(=O)CSc1nc2c(sc3ccccc32)c(=O)n1CCN(C)C	79µM*	2%[57.1 µM]	?	-27%	12%[57.1 µM]
CN(C)c1ccc(CN(Cc2ccco2)C(=O)COc2ccc(F)cc2)cc1	16%	-10%	nt	nt	10%
CCc1ccc(NC(=O)c2sc3nc(C)c(C(=O)Nc4ccc(C)cc4C)c(-c4ccco4)c3c2N)cc1	-13%	-11%	13µM*	-30%	5%
SMILES	VDR inhibitor	TrxR1 substrate	Vif-A3F inh	Vif-APOBEC3G blk	rTrxR1 inhibitor
O=C1/C(=C/c2ccc(N3CCCC3)cc2)NC(=S)N1C1CC1	3%	-2%	11µM*	5.6µM*	0%
O=c1cc(O)c2sc3nc(C(F)(F)F)c4c(c3c2[nH]1)CCCCC4	-14%	0%[57.1 µM]	-3%	1%	-3%[57.1 µM]
CSc1ccc(C2Nc3cccc4cccc(c34)N2)cc1	-16%	-8%	-1%	-4%	?
O=[N+]([O-])c1cccc(CN2C(COCc3ccccc3)CCC=CS2(=O)=O)c1 (centres undefined)	-13%	-9%	nt	4%	-12%
CC(=O)Nc1ccc(S(=O)(=O)NC2=C(N3CCN(Cc4ccccc4)CC3)C(=O)c3ccccc3C2=O)cc1	5%	-18%	-6%	0%	-20%
Cc1ccc(SC[C@H](Cc2ccccc2)N2CC[C@@H](C(C)(C)C)CCC2=O)cc1	nt	1%	nt	2%	35%
CCOc1cccc(C(=O)NC(=S)Nc2cccc(C)c2)c1	-9%	-6%	-8%	-1%	5µM*
O=[N+]([O-])/C=C\c1ccc(N2CCOCC2)cc1	25µM*	-2%[57.1 µM]	-6%	?	?
Cc1noc(C)c1C(=O)N1CCC[C@@]2(CCN(Cc3ccccc3)C2)C1	1%	nt	nt	nt	nt
O=C(O)c1ccc2c3c(ncnc13)-c1ccccc1C2=O	-12%	-13%	-14%	-24%	10µM*
COc1cccc(C(C2=C(O)CC(C)(C)CC2=O)C2C(=O)CC(C)(C)CC2=O)c1 (centres undefined)	?	-7%	-26%	2%	45µM*
CC(=O)c1c(C)c(C)c2n1CCn1c(C)ccc1-2	-17%	1%	-12%	-3%	25µM*
COc1ccc(-n2nnnc2S(=O)(=O)CC(=O)N2CCCCC2)cc1	?	9%	-2%	?	2.2µM*
CSC1=NS(=O)(=O)c2c(C)nn(C)c2S1	25µM*	-1%	-4%	-6%	?
COCC1CCN(Cc2c(C(=O)N3CCc4ccccc4C3)nc3ccc(Cl)cn23)C1 (centres undefined)	-9%	5%	-22%	-4%	16µM*
COc1ccc(/C=N/NC(=O)c2cccc(C(=O)N/N=C/c3ccc(OC)cc3)n2)cc1	-10%	46%	-6%	2%	50µM*
COc1ccc(Nc2nc3cc(C)ccc3cc2C#N)cc1	6%	2%	22µM*	?	19%
Fc1ccc(Nc2ccnc(-c3ccccc3C(F)(F)F)n2)cc1	45µM*	nt	nt	nt	nt
COc1cc(C(=S)N2CCOCC2)ccc1OS(=O)(=O)c1ccc(Cl)cc1	-13%	2%	-12%	0%	6%
O=C(O)c1cc(N(Cc2ccccc2O)Cc2cc(O)ccc2O)ccc1O	50µM*	nt	nt	nt	nt
C(=NN=Cc1c[nH]c2ccccc12)c1c[nH]c2ccccc12	nt	nt	0%	-3%	nt
O=C(NCCOCCn1c(=O)oc2ccccc21)Nc1ccc(Cl)cc1	8%	-3%	5%	4%	12%
